The full ranking holds about 16,000 sequences; the median of “rpm ratio (pull-down/input)” is about 0.94, and the highest 2% start at about 1.7. Many of the other results were omitted from the sample, so the highest values are more common in it than they were.

The target of the assay is T1, MBP-FoxP1dN (Mus musculus, UniProt P58462 326-579).
T1 sequence: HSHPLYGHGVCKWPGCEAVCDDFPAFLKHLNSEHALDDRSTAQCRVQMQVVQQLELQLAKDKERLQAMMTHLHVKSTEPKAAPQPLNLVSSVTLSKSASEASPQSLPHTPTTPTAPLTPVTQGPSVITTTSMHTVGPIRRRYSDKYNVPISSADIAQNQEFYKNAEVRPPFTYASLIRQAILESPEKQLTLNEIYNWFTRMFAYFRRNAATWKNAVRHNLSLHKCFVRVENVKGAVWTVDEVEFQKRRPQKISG
Nature of the assay: PD-seq (MBP pull-down with sequencing); 20 mM Tris-HCl pH 7.5, 100 mM NaCl, 1.5 mM MgCl2, 0.4 uM protein, 0.1 uM dsDNA library, 30 min, room temperature, amylose pull-down; high values mean tight binding. The following applies: protein: recombinant; tags: His6-MBP; chain copies: 2; dsDNA, one strand shown. The gist of the method:
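Binding is the reads-per-million enrichment of pull-down relative to input, pooled across replicates. For this, 0.4 µM His6-MBP-tagged mouse FoxP3 or FoxP1 fragment lacking the N-terminus, made in E. coli, was incubated with 0.1 µM Klenow-filled double-stranded degenerate DNA library for 30 min at room temperature in Tris pH 7.5 buffer with NaCl and MgCl2. Complexes bound to amylose resin were washed three times before proteinase K released the DNA for PCR barcoding and Illumina sequencing.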
Regarding “GATGATTGTTCTCCCAGCTGATGAATTTTAGTTATCGAGTAAACAAATTTTCCTAATCTTTCTGTTCAAGCGCCATCTAC”, the binding signal was 1.18 RPM ratio (pull-down/input).
Next, “GATGATTGTTCTCCCAGCTGATGAATTATGGTTTTCGAGTAAACAAATTTTCCTAATCTTTCTGTTCAAGCGCCATCTAC”: 1.24 RPM ratio (pull-down/input); “GATGATTGTTCTCCCAGCTGATGAATTTTTAATATCGAGTAAACAAATTTTCCTAATCTTTCTGTTCAAGCGCCATCTAC”: 1.24 RPM ratio (pull-down/input).
In the case of “GATGATTGTTCTCCCAGCTGATGAATTTGCTTCTTCGAGTAAACAAATTTTCCTAATCTTTCTGTTCAAGCGCCATCTAC” it was 1.02 RPM ratio (pull-down/input).
In the case of “GATGATTGTTCTCCCAGCTGATGAATTCAACGCGTCGAGTAAACAAATTTTCCTAATCTTTCTGTTCAAGCGCCATCTAC” it was 0.959 RPM ratio (pull-down/input); in that of “GATGATTGTTCTCCCAGCTGATGAATTGTTTTTTTCGAGTAAACAAATTTTCCTAATCTTTCTGTTCAAGCGCCATCTAC”, 2.25 RPM ratio (pull-down/input).
Turning to “GATGATTGTTCTCCCAGCTGATGAATTGTTTTTCTCGAGTAAACAAATTTTCCTAATCTTTCTGTTCAAGCGCCATCTAC”, the binding signal was 2.22 RPM ratio (pull-down/input).
Next, “GATGATTGTTCTCCCAGCTGATGAATTAAGTTGATCGAGTAAACAAATTTTCCTAATCTTTCTGTTCAAGCGCCATCTAC”: 1.17 RPM ratio (pull-down/input); “GATGATTGTTCTCCCAGCTGATGAATTATTAGATTCGAGTAAACAAATTTTCCTAATCTTTCTGTTCAAGCGCCATCTAC”: 1.08 RPM ratio (pull-down/input); “GATGATTGTTCTCCCAGCTGATGAATTCTTTTTTTCGAGTAAACAAATTTTCCTAATCTTTCTGTTCAAGCGCCATCTAC”: 1.07 RPM ratio (pull-down/input).
Consider “GATGATTGTTCTCCCAGCTGATGAATTTATGTTGTCGAGTAAACAAATTTTCCTAATCTTTCTGTTCAAGCGCCATCTAC”, for which the binding signal is 2.86 RPM ratio (pull-down/input).
Next, “GATGATTGTTCTCCCAGCTGATGAATTAGTAATTTCGAGTAAACAAATTTTCCTAATCTTTCTGTTCAAGCGCCATCTAC”: 1.07 RPM ratio (pull-down/input).
In the case of “GATGATTGTTCTCCCAGCTGATGAATTACGTAGTTCGAGTAAACAAATTTTCCTAATCTTTCTGTTCAAGCGCCATCTAC” it was 1.02 RPM ratio (pull-down/input); in that of “GATGATTGTTCTCCCAGCTGATGAATTATTTATTTCGAGTAAACAAATTTTCCTAATCTTTCTGTTCAAGCGCCATCTAC”, 2.06 RPM ratio (pull-down/input).
Next, “GATGATTGTTCTCCCAGCTGATGAATTCCCGCCCTCGAGTAAACAAATTTTCCTAATCTTTCTGTTCAAGCGCCATCTAC”: 0.758 RPM ratio (pull-down/input); “GATGATTGTTCTCCCAGCTGATGAATTGTCGCTGTCGAGTAAACAAATTTTCCTAATCTTTCTGTTCAAGCGCCATCTAC”: 1.02 RPM ratio (pull-down/input); “GATGATTGTTCTCCCAGCTGATGAATTCTTTGTGTCGAGTAAACAAATTTTCCTAATCTTTCTGTTCAAGCGCCATCTAC”: 1.06 RPM ratio (pull-down/input).
Take “GATGATTGTTCTCCCAGCTGATGAATTATTTTACTCGAGTAAACAAATTTTCCTAATCTTTCTGTTCAAGCGCCATCTAC”: the binding signal is 1.2 RPM ratio (pull-down/input).
In the case of “GATGATTGTTCTCCCAGCTGATGAATTATTCTGATCGAGTAAACAAATTTTCCTAATCTTTCTGTTCAAGCGCCATCTAC” it was 0.97 RPM ratio (pull-down/input); in that of “GATGATTGTTCTCCCAGCTGATGAATTTGATGACTCGAGTAAACAAATTTTCCTAATCTTTCTGTTCAAGCGCCATCTAC”, 0.974 RPM ratio (pull-down/input).
In the case of “GATGATTGTTCTCCCAGCTGATGAATTTATCAAATCGAGTAAACAAATTTTCCTAATCTTTCTGTTCAAGCGCCATCTAC” it was 1.28 RPM ratio (pull-down/input); in that of “GATGATTGTTCTCCCAGCTGATGAATTGATTATTTCGAGTAAACAAATTTTCCTAATCTTTCTGTTCAAGCGCCATCTAC”, 1.39 RPM ratio (pull-down/input).
Next, “GATGATTGTTCTCCCAGCTGATGAATTATTGCAATCGAGTAAACAAATTTTCCTAATCTTTCTGTTCAAGCGCCATCTAC”: 1.49 RPM ratio (pull-down/input); “GATGATTGTTCTCCCAGCTGATGAATTCTATTTGTCGAGTAAACAAATTTTCCTAATCTTTCTGTTCAAGCGCCATCTAC”: 2.3 RPM ratio (pull-down/input).
“GATGATTGTTCTCCCAGCTGATGAATTATGTGAATCGAGTAAACAAATTTTCCTAATCTTTCTGTTCAAGCGCCATCTAC”: the binding signal is 1.14 RPM ratio (pull-down/input).
In the case of “GATGATTGTTCTCCCAGCTGATGAATTGCAGCTATCGAGTAAACAAATTTTCCTAATCTTTCTGTTCAAGCGCCATCTAC” it was 1.15 RPM ratio (pull-down/input); in that of “GATGATTGTTCTCCCAGCTGATGAATTGGTTTTATCGAGTAAACAAATTTTCCTAATCTTTCTGTTCAAGCGCCATCTAC”, 1.14 RPM ratio (pull-down/input); in that of “GATGATTGTTCTCCCAGCTGATGAATTTCGCAGGTCGAGTAAACAAATTTTCCTAATCTTTCTGTTCAAGCGCCATCTAC”, 0.789 RPM ratio (pull-down/input).
As for “GATGATTGTTCTCCCAGCTGATGAATTATGTTTATCGAGTAAACAAATTTTCCTAATCTTTCTGTTCAAGCGCCATCTAC”, the binding signal is 2.99 RPM ratio (pull-down/input).
“GATGATTGTTCTCCCAGCTGATGAATTTTTCGGATCGAGTAAACAAATTTTCCTAATCTTTCTGTTCAAGCGCCATCTAC”: the binding signal was 0.904 RPM ratio (pull-down/input).
In the case of “GATGATTGTTCTCCCAGCTGATGAATTGAATATATCGAGTAAACAAATTTTCCTAATCTTTCTGTTCAAGCGCCATCTAC” it was 1.04 RPM ratio (pull-down/input); in that of “GATGATTGTTCTCCCAGCTGATGAATTTCGCCAGTCGAGTAAACAAATTTTCCTAATCTTTCTGTTCAAGCGCCATCTAC”, 0.805 RPM ratio (pull-down/input).

The record behind these values is PMC12820563, “FoxP3 forms a head-to-head dimer in vivo and stabilizes its multimerization on adjacent microsatellites”.
